# Reference: PubChem BioAssay (EPA / NIEHS)
# Several values for one entry are separate records, joined by “and”; a condition that tells them apart may be missing. Equal values may be shown once. Records with an inconclusive call do not appear. Activity calls are given as the source filed them. The calls were made as follows, unless noted: active = hit-call score of the fitted dose curve at least 0.9, where 1 is the maximum; inconclusive = response in the unintended direction; inactive = score below 0.9.
# Legend:
# [1] = read-out: Thyroid Hormone Responsive (THRSP), THRSP (gene 7069); test: LTEA_HepaRG_THRSP: Life Technologies and Expression Analysis (LTEA) Assay for Thyroid Hormone Responsive (THRSP) using HepaRG (AID 2283536; active = hit-call score of the fitted dose curve at least 0.9, where 1 is the maximum; inactive = score below 0.9); conditions: mRNA level, 48 h; actives raise or lower the signal
# Procedure, shortened: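 qRT-PCR read-out (Fluidigm TaqMan), housekeeping-normalized (ACTB/GAPDH/POLR2A). HepaRG, 48 h chemical exposure, 8-pt half-log series from 100 uM in 0.5% DMSO, duplicates. Bidirectional curve fit vs 0.5% DMSO baseline.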
# [2] = read-out: Cellular tumor antigen p53 (Homo sapiens) (UniProt P04637); test: LTEA_HepaRG_TP53: Life Technologies and Expression Analysis (LTEA) Assay for Tumor Protein P53 (TP53) using HepaRG (AID 2283537; active = hit-call score of the fitted dose curve at least 0.9, where 1 is the maximum; inactive = score below 0.9); conditions: mRNA level, 48 h; actives raise or lower the signal
# Procedure, shortened: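 Gain or loss of TP53 mRNA signal is scored relative to 0.5% DMSO after 48 h chemical treatment of HepaRG liver cells, tested in duplicate at eight half-log concentrations up to 100 uM.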
# [3] = read-out: UDP glucuronosyltransferase (UGT1A1), UGT1A1 (gene 54658); test: LTEA_HepaRG_UGT1A1: Life Technologies and Expression Analysis (LTEA) Assay for UDP glucuronosyltransferase (UGT1A1) using HepaRG (AID 2283538; active = hit-call score of the fitted dose curve at least 0.9, where 1 is the maximum; inactive = score below 0.9); conditions: mRNA level, 48 h; actives raise or lower the signal
# Procedure, shortened: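 UGT1A1 transcript level, measured by qRT-PCR with three housekeeping genes for normalization, after 48 h treatment of human HepaRG cells (0.5% DMSO, duplicates, up to 100 uM, half-log steps, 8 points). Curves fit both directions against DMSO baseline.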
# [4] = read-out: UDP glucuronosyltransferase (UGT1A6), UGT1A6 (gene 54578); test: LTEA_HepaRG_UGT1A6: Life Technologies and Expression Analysis (LTEA) Assay for UDP glucuronosyltransferase (UGT1A6) using HepaRG (AID 2283539; active = hit-call score of the fitted dose curve at least 0.9, where 1 is the maximum; inactive = score below 0.9); conditions: mRNA level, 48 h; actives raise or lower the signal
# Procedure, shortened: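 Expression was quantified by TaqMan qRT-PCR on Fluidigm arrays with ACTB/GAPDH/POLR2A normalization and bidirectional fitting against 0.5% DMSO. HepaRG cells (~100,000/well) were treated in duplicate for 48 h at eight half-log concentrations up to 100 uM in serum-free induction medium.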
# [5] = read-out: X-box binding protein 1 (XBP1), XBP1 (gene 7494); test: LTEA_HepaRG_XBP1: Life Technologies and Expression Analysis (LTEA) Assay for X-box binding protein 1 (XBP1) using HepaRG (AID 2283540; active = hit-call score of the fitted dose curve at least 0.9, where 1 is the maximum; inactive = score below 0.9); conditions: mRNA level, 48 h; actives raise or lower the signal
# Procedure, shortened: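 XBP1 transcript by qRT-PCR (housekeeping-normalized: ACTB, GAPDH, POLR2A) after 48 h chemical treatment of HepaRG cells, 8-point half-log series topping at 100 uM, vehicle 0.5% DMSO. Gain and loss of signal fitted relative to DMSO.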
# [6] = LTEA_HepaRG_LDH_cytotoxicity: Cytotoxicity Assessment in the Life Technologies and Expression Analysis (LTEA) Assay (AID 2283563);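 as to AC50: LDH activity released into spent culture medium as a marker of cell death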
# Procedure, shortened: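 LDH release into culture medium read after 48 h chemical treatment of HepaRG cells. Duplicate wells, eight-point half-log series topping at 100 uM, 0.5% DMSO vehicle and baseline.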
# [7] = ATG_XTT_Cytotoxicity: Cytotoxicity Assessment in the Attagene TRANS-FACTORIAL HepG2 Assay (AID 2283584)
# Procedure, shortened: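 Viability endpoint from XTT after 24 h chemical exposure of reporter-transfected human HepG2 liver cells; signal loss fitted relative to DMSO negative control.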
# [8] = molecular target: Cellular tumor antigen p53 (Homo sapiens) (UniProt P04637); test: TOX21_p53_BLA_p3_ratio: Tox21 HCT-116 p53 Agonism Beta-lactamase Assay, Ratio, Phase 3 (AID 2283596)
# Procedure, shortened: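 Cells were seeded at 4000/well, rested 5 h at 37C, then dosed with DMSO compound solutions (217-fold dilution) for 16 h. CCF4-AM substrate was loaded for 2 h at room temperature, and the 460/530 nm emission ratio was fitted for gain of signal versus DMSO.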
# [9] = molecular target: Cellular tumor antigen p53 (Homo sapiens) (UniProt P04637); test: TOX21_p53_BLA_p4_ratio: Tox21 HCT-116 p53 Agonism Beta-lactamase Assay, Ratio, Phase 4 (AID 2283601)
# Procedure, shortened: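 HCT-116 p53 beta-lactamase reporter cells (4000/well) preincubated 5 h, then compound (217-fold dilution of DMSO stock) for 16 h at 37C. CCF4-AM substrate added 2 h at room temperature; 460/530 nm emission ratio fitted upward versus DMSO.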
# [10] = Tanguay_ZF_120hpf_MORT_legacy: (Legacy) Oregon State University Tanguay Lab 120 Hour Post-fertilization zebrafish Assay for Mortality (AID 2283633)
# Procedure, shortened: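 Static waterborne exposure from 6 to 120 hpf at 28C of single dechorionated wild-type (5D) embryos per well, 0.64% DMSO final. Death recorded present/absent by brightfield at 24 and 120 hpf.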
# [11] = Tanguay_ZF_120hpf_YSE_legacy: (Legacy) Oregon State University Tanguay Lab 120 Hour Post-fertilization zebrafish Assay for Yolk Sac Edema (AID 2283634)
# Procedure, shortened: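 Presence or absence of yolk sac edema was recorded at 120 hpf in surviving larvae. These were wild-type Tropical 5D embryos, chorion removed at 4 hpf, held in static exposure at 28C from 6 hpf with 0.64% DMSO vehicle.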
# [12] = Tanguay_ZF_120hpf_AXIS_legacy: (Legacy) Oregon State University Tanguay Lab 120 Hour Post-fertilization zebrafish Assay for Body Axis Malformation (AID 2283635)
# Procedure, shortened: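 Binary scoring of axis defects at 120 hpf under brightfield, fitted positive versus DMSO. Tropical 5D embryos, chorion removed by pronase at 4 hpf, were singly exposed in sealed, dark plates at 28C from 6 hpf; DMSO 0.64% final.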
# [13] = Tanguay_ZF_120hpf_EYE_legacy: (Legacy) Oregon State University Tanguay Lab 120 Hour Post-fertilization zebrafish Assay for Eye Malformation (AID 2283636);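 also: binary presence or absence of eye malformation scored by brightfield in 120 hpf larvae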
# Procedure, shortened: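 5D wild-type embryos, pronase-dechorionated at 4 hpf; static exposure 6–120 hpf, 28C, dark; DMSO 0.64% final; 5uM trimethyltin chloride positive control. Binary eye-defect scoring at 120 hpf; dead embryos not scored.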
# [14] = Tanguay_ZF_120hpf_SNOU_legacy: (Legacy) Oregon State University Tanguay Lab 120 Hour Post-fertilization zebrafish Assay for Snout Malformation (AID 2283637)
# Procedure, shortened: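 Binary brightfield scoring of snout malformation at 120 hpf. Dechorionated 5D wild-type embryos, one per well, static exposure from 6 hpf at 28C, sealed and dark; final DMSO 0.64% (vol/vol), DMSO as baseline; 5uM trimethyltin chloride positive control.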
# [15] = Tanguay_ZF_120hpf_JAW_legacy: (Legacy) Oregon State University Tanguay Lab 120 Hour Post-fertilization zebrafish Assay for Jaw Malformation (AID 2283638)
# Procedure, shortened: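 Binary jaw-malformation call at 120 hpf by brightfield microscopy. Embryos (Tropical 5D strain, chorion removed at 4 hpf) were dosed statically at 6 hpf, one per well, at 28C with 0.64% DMSO. Embryos that died were not scored.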
# [16] = TOX21_p53_BLA_p3_viability: Viability Assessment in the Tox21 HCT-116 p53 Agonism Beta-lactamase Assay, Phase 3 (AID 2283593);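 also: cells exposed to compound for 16 h before reading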
# Procedure, shortened: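 HCT116 cells, 4000/well, dosed 5 h after plating by pin transfer (217-fold dilution from DMSO stock) and incubated 16 h at 37C, 5% CO2. Viability read as ATP luminescence with CellTiter-Glo after 30 min at room temperature.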
# [17] = TOX21_p53_BLA_p4_viability: Viability Assessment in the Tox21 HCT-116 p53 Agonism Beta-lactamase Assay, Phase 4 (AID 2283597);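 also: hits lower the luminescence signal meaning cytotoxicity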
# Procedure, shortened: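 Cytotoxicity as reduced cellular ATP (CellTiter-Glo luminescence, 30 min room temperature), measured in the same wells following the CCF4 FRET p53 reading. Human HCT-116 cells received compounds in DMSO (217-fold dilution) for 16 h.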
# [18] = TOX21_p53_BLA_p5_viability: Viability Assessment in the Tox21 HCT-116 p53 Agonism Beta-lactamase Assay, Phase 5 (AID 2283600)
# Procedure, shortened: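 Viability came from CellTiter-Glo ATP luminescence, read after 30 min at room temperature. Before this, HCT-116 p53-bla cells (4000/well) had 16 hours of compound exposure at 37C, with DMSO stocks diluted 217-fold on transfer.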
# [19] = TOX21_p53_BLA_p2_viability: Viability Assessment in the Tox21 HCT-116 p53 Agonism Beta-lactamase Assay, Phase 2 (AID 2283591);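 also: compound exposure lasted 16 h at 37 °C; actives lower the ATP signal meaning cytotoxicity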
# Procedure, shortened: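 HCT116 p53-bla cells, 4000/well, dosed after 5 h plating (217-fold dilution of DMSO stocks) and incubated 16 h at 37C. Viability taken as cellular ATP by CellTiter-Glo luminescence after 30 min RT; signal loss marks cytotoxicity.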
# Sequence of Cellular tumor antigen p53 (Homo sapiens) (P04637 whole entry, looked up): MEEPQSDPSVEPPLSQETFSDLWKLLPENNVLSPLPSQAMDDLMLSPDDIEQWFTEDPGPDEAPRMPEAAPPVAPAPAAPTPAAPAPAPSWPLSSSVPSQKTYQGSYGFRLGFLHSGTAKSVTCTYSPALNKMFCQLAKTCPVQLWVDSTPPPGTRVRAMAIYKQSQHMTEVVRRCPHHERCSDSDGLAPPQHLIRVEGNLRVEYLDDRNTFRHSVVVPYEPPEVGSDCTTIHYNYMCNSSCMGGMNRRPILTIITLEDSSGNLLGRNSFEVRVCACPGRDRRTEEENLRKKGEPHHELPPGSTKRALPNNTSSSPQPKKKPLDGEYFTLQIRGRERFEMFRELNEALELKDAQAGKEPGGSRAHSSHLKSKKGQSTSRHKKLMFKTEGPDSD
compound,measurement,setting,value
O=C(c1ccc(O)cc1O)c1ccc(O)cc1O,outcome,[1],inactive
same,outcome,[2],inactive
same,outcome,[3],inactive
same,outcome,[4],inactive
same,outcome,[5],inactive
same,outcome,[6],inactive
same,outcome,[7],inactive
same,AC50,[8],73.8 µM (active) and 73.3 µM (active)
same,outcome,[9],inactive
same,outcome,[10],inactive
same,outcome,[11],inactive
same,outcome,[12],inactive
same,outcome,[13],inactive
same,outcome,[14],inactive
same,outcome,[15],inactive
CC(=O)S[C@@H]1CC2=CC(=O)CC[C@]2(C)[C@H]2CC[C@@]3(C)[C@@H](CC[C@@]34CCC(=O)O4)[C@H]12,AC50,[1],36.5 µM (active)
same,outcome,[2],inactive
same,AC50,[3],72.2 µM (active)
same,AC50,[4],50 µM (active)
same,AC50,[5],50 µM (active)
same,AC50,[6],79.1 µM (active)
same,outcome,[7],inactive
same,outcome,[16],inactive
same,outcome,[8],inactive
same,outcome,[17],inactive
same,outcome,[18],inactive
same,outcome,[9],inactive
same,outcome,[10],inactive
same,outcome,[11],inactive
same,outcome,[12],inactive
same,outcome,[13],inactive
same,outcome,[14],inactive
same,outcome,[15],inactive
CCCCC(CC)COC(=O)c1ccccc1C(=O)O (configuration not stated),outcome,[1],inactive
same,outcome,[2],inactive
same,AC50,[3],64.9 µM (active)
same,outcome,[4],inactive
same,outcome,[5],inactive
same,outcome,[6],inactive
same,outcome,[7],inactive
same,outcome,[19],inactive
same,outcome,[16],inactive
same,outcome,[8],inactive
same,outcome,[17],inactive
same,outcome,[18],inactive
same,outcome,[9],inactive
same,outcome,[10],inactive
same,outcome,[11],inactive
same,outcome,[12],inactive
same,outcome,[13],inactive
same,outcome,[14],inactive
same,outcome,[15],inactive
